Screening results: PubChem, National Center for Advancing Translational Sciences (NCATS)
CBFb RUNX1 block – inhibitors of human CBF-beta and RUNX1 interaction; Q01196+Q13951; AlphaScreen CBFb-His/RUNX1-biotin binding, biochemical; Potency, µM (titrated, usually from 59.8 µM), for inactives: at the highest dose activity, negative = inhibition, actives largely listed as inhibitors; 230,000 tested, under 10 active; AID 1477; active = well fitted curve in the direction sought with a large enough effect; inconclusive = small, poorly fitted or top-dose-only effect, or effect the other way, or another doubt; inactive = no such curve, though single readings can be large or run the other way; note: % of control where 0% means no effect
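CBFb-His/RUNX1-biotin, 30 nM each, preincubated 20 min RT; compound 15 min RT; Ni + streptavidin beads 50 ng each, 90 min RT; AlphaScreen read.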
Rango release inh – prevents RanGTP from dissociating the Rango-importin beta complex; O95149+P62826; AID 540253; Biochemical FRET Rango-importin beta, RanGTP-induced dissociation; Potency, µM (titrated, usually from 46.1 µM), for the others: at the highest dose activity change, negative = inhibition; hit rate 0.071% among 340,000; note: potency is the fitted concentration of half-maximal effect; % of control where 0% means no effect; nearly all actives have a fitted effect of over 45% in size
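Rango FRET biosensor (snurportin-1 IBB flanked by N-terminal EYFP and C-terminal CFP10) at 0.1 uM, with 0.25 uM importin beta in PBS, 1mM DTT, 0.02% Tween-20, 0.1% BSA. 0.6 uM Ran, 2mM GTP and 0.2 uM RCC1 were then added for 45 min at room temperature. Inhibition read as loss of FRET rise.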
ClpP mod – qHTS Assay for Activators of ClpP. Potency, µM (top dose mostly 57.5 µM), without a hit: at the highest dose activity change, negative = active. hit rate 1.9% among 340,000. purified B. subtilis ClpP, FRET peptide cleavage, 20 min; active = well fitted falling curve with a large enough effect; inconclusive = small, poorly fitted or top-dose-only effect; inactive = no such curve, though single readings can be large or run the other way; note: potency is the fitted concentration of half-maximal effect; the source files actives as falling curves though it sought activators and does not explain the sign; nearly all actives have a fitted effect of over 65% in size
Target sequence (P80244 whole entry, looked up): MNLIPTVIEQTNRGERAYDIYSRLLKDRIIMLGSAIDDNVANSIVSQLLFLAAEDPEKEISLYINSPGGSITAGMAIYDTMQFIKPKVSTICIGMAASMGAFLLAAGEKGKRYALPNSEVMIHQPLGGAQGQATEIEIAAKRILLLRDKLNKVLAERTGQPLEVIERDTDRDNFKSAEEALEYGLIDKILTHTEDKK
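FRET quenching reversal measured ClpP activation: 10 microg/mL B. subtilis ClpP at pH 8 with the FRET-FV decapeptide, read at 430 nm after 320 nm excitation. The 20-min minus 0-min signal was scaled between DMSO/no-enzyme wells and ADEP (5.8 microM final).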
MBNL1-CUG inh – blocks human MBNL1 binding to CUG repeat RNA; Potency, µM (doses to about 57.5 µM), for the others: top-dose activity change, negative = inhibition, hits mostly inhibitors; hit rate 0.036% among 280,000; TR-FRET MBNL1-His/biotin-(CUG)12 binding, 665/545 ratio; active = well fitted inhibition curve with a large enough effect in the signal ratio, with a control signal flat, not every such curve was filed as active; inconclusive = small, poorly fitted or top-dose-only effect, or effect the other way, or a change in a side signal; inactive = no such curve, though single readings can be large or run the other way; the % refers to the signal ratio; note: potency is the fitted concentration of half-maximal effect; % is set by controls: 0 for no effect and ±100 for the full control effect
Target sequence (Q9NR56 whole entry, looked up): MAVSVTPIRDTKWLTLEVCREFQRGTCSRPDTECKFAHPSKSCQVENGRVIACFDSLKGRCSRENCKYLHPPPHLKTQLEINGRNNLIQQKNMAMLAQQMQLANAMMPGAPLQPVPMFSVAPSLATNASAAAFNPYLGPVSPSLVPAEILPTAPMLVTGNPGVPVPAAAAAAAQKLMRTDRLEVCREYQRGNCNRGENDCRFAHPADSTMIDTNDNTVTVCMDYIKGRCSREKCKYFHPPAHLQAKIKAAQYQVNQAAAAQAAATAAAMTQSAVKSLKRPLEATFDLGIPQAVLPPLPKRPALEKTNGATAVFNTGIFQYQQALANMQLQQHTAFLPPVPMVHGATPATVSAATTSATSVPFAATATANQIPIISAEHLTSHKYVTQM
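Inhibition of protein-RNA binding appears as loss of TR-FRET between terbium anti-His antibody on MBNL1-His and streptavidin-XL665 on biotin-(CUG)12. Activity is normalized to buffer-only and uninhibited-complex controls.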
Rango complex inh – Rango-importin beta binding inhibition; hit rate 0.031% among 340,000; AID 540263; Rango CFP/YFP FRET sensor + importin beta, 45 min; Potency, µM (doses to about 92.2 µM), for inactives: at the highest dose inhibition of complex formation;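 note: potency is the fitted concentration of half-maximal effect; 0% = DMSO wells and 100% = buffer wells lacking importin beta; nearly all actives have a fitted effect of over 15% in size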
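FRET biosensor (snurportin 1 IBB flanked by EYFP and cerulean), 50 nM, with compound 5 min, then 0.125 microM importin beta in PBS, 1 mM DTT, 0.02% Tween-20, 0.1% BSA. CFP/YFP ratio read after 45 min at room temperature; pre-read flags interference.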
Active calls of the source: *; ? = inconclusive; . = no result given; [ ] = dose if it differs, or a comment. Only a selection was taken, and hits are over-represented in it overall. Unless noted, calls come from the whole dose curve.

SMILES	CBFb RUNX1 block	Rango release inh	ClpP mod	MBNL1-CUG inh	Rango complex inh
COC(=O)c1ccc(C(=O)OC)c(NC(=S)N2CCOCC2)c1	10%	-22%	32µM*	-2%	-4%
CCOC(=O)c1sc2nc3c(cc2c1N)COC(C)(CC)C3 (stereo unspecified)	17%	?	-10%	?	?
CN1C(=O)c2cccc3c(S(N)(=O)=O)ccc1c23	.	0.58µM*	-7%	?	?
CCCCc1cc(=O)oc2cc(C)cc(O)c12	1%	-14%	-4%	35%	1%
CCCCn1c(N)c(N(CCC(C)C)C(=O)c2[nH]c(C)c(C(=O)OCC)c2C)c(=O)[nH]c1=O	.	-5%	18µM*	.	-1%
CC(C)(C)NC(=O)c1nc2nc(-c3ccccc3)cc(C(F)(F)F)n2n1	7%	?	28µM*	?	2%
Cc1ccc(C)c(N2CCN(C(=O)Cn3c(-c4cccs4)cc4ccccc43)CC2)c1	.	.	16µM*	.	.
Cc1ccccc1CNC(=O)c1ccccc1N	6%	12%	10µM*	0%	1%
O=C(Nc1ccc2c(c1)C(=O)N(CC1CCCO1)C2=O)c1ccccc1Br (stereo unspecified)	-2%	-8%	22µM*	?	-2%
CN(C)S(=O)(=O)c1ccc(Nc2nc(C3CC3)nc3c2nnn3Cc2ccccc2Cl)cc1	4%	9%	32µM*	-18%	0%
CC1CCCC(NC(=O)COC(=O)CCC(=O)c2ccc(F)cc2)C1C (stereo unspecified)	.	-7%	2.5µM*	.	-1%
CCC(C)Nc1c2c(nc3c(-c4ccccc4)c(C)nn13)CCC2 (stereo unspecified)	?	2%	28µM*	-3%	-5%
CN(C)c1oc(-c2ccc(OCc3ccc(Cl)cc3)cc2)nc1C#N	9%	-7%	16µM*	1%	-2%
O=c1[nH]c(Nc2ccccc2Cl)cc2ccccc12	.	-26%	5%	.	?
COc1ccccc1CNC(=O)C1CCN(c2nc3ccc(Cl)cc3[nH]2)CC1	.	.	1%	.	.
Cn1c(C(=O)NCC2CCCO2)cc2oc3ccccc3c21 (stereo unspecified)	-7%	6%	-10%	4%	-3%
Cc1ccccc1CNC(=O)c1ccccc1C	3%	11%	-1%	5%	-4%
CCN(CC)CCNC(=O)c1cccc(NC(=O)C(=O)c2cc(Br)ccc2NC(C)=O)c1	3%	2%	-1%	8%	-2%
N#Cc1c(C(F)(F)F)cc(-c2cccs2)nc1SCc1ccc(F)cc1	.	.	-30%	.	.
Clc1ccc(C2=CC(c3ccco3)n3ncnc3N2)cc1 (stereo unspecified)	-2%	?	32µM*	?	?
COCCCn1c(-c2ccccc2Cl)n[nH]c1=S	-3%	10%	25µM*	-13%	-6%
O=C1CCCc2c1cc(C(=O)NC1CCSC1=O)c(=O)n2-c1ccccc1 (stereo unspecified)	0%	4%	25µM*	4%	0%
O=C(CCN1CCN(c2ccccc2F)CC1)Nc1ccccc1F	3%	0%	16µM*	-5%	1%
CCCC(C)NC(=O)c1ccc(C2SCC(=O)N2Cc2ccco2)cc1 (stereo unspecified)	-2%	11%	32µM*	0%	2%
Cc1cccc(N2CCN(c3nc4ccccc4c(=O)n3-c3ccc(Cl)cc3)CC2)c1C	.	.	18µM*	.	.
SMILES	CBFb RUNX1 block	Rango release inh	ClpP mod	MBNL1-CUG inh	Rango complex inh
O=S1(=O)CCO[C@H]2CCCC[C@@H]2N1Cc1ccccc1	.	.	-1%	.	.
Fc1ccc(-n2cc(-c3ccccc3)c3c(NCCc4ccccc4)ncnc32)cc1	.	.	32µM*	.	.
COc1ccc(-c2cnc3n2CCCCC3)cc1	8%	8%	-1%	-6%	0%
CSc1ccc(C2NN=C(c3ccccc3)S2)cc1 (stereo unspecified)	.	-19%	.	.	?
COC(=O)c1ccccc1NC(=O)Cn1nc(C(F)(F)F)c2c1CCCC2	.	.	-23%	.	.
CN1CCc2c(sc3nc(SCC(N)=O)n(-c4ccccc4)c(=O)c23)C1	-14%	?	28µM*	?	?
Cc1ccc(CN(C(=O)c2ccccc2)c2ccccn2)o1	.	.	-1%	.	.
CCc1ccccc1Nc1ncnc2c1cnn2-c1ccc(C)cc1C	.	.	-7%	.	.
CC1=C(C(=O)N2CCOCC2)C(c2ccccc2F)NC(=O)N1 (stereo unspecified)	13%	-7%	.	-4%	0%
COc1ccc2c(c1)c1c(c(=O)n(-c3cccc(C)c3)c(=O)n1CC(=O)NCc1ccc(C)cc1)n2C	.	.	-12%	.	.
CC(C)Cn1c(N)c(C(=O)NCCN2CCOCC2)c2nc3ccccc3nc21	1%	?	28µM*	?	?
O=[N+]([O-])c1ccc(C(c2sc3nc(-c4ccco4)nn3c2O)N2CCC3(CC2)OCCO3)cc1 (stereo unspecified)	.	.	2%	.	.
COCCNc1nc(NCCOc2ccccc2)c2sc(-c3ccccc3)cc2n1	.	.	-24%	.	.
CSc1ccc(CNC(=O)C2CCC(=O)N(Cc3cccc(F)c3)C2)cc1 (stereo unspecified)	.	1%	69%	-8%	0%
CCOc1ccc(-c2nnc(SCC(=O)Nc3cccc(OC)c3)nc2-c2ccc(OCC)cc2)cc1	.	.	-1%	.	.
CCOC(=O)C1CCCN(c2nc3c(S(=O)(=O)c4ccc(CC)cc4)nnn3c3ccsc23)C1 (stereo unspecified)	.	.	32µM*	.	.
O=[N+]([O-])c1ccc(NC(=S)N2CCN(c3ccc(F)cc3)CC2)cc1	-12%	26%	18µM*	3%	-3%
COc1ccc2[nH]c3c(N4CCC(O)(c5cccc(C(F)(F)F)c5)CC4)ncnc3c2c1	-3%	37%	32µM*	6%	0%
CN(C)c1c(Br)cc(C=O)cc1Br	.	.	1%	.	.
O=C1Nc2ccccc2/C1=C/C(=O)c1cccs1	2%	-4%	32µM*	7%	0%
CCOc1ccccc1NC(=O)c1ccc2c(c1)CCCN2S(C)(=O)=O	.	.	1%	.	.
COc1ccccc1NC(=O)c1c(NC(=O)c2ccco2)sc2c1CCC(C(C)(C)C)C2 (stereo unspecified)	.	.	2%	.	.
CCOc1ccccc1-c1nc(-c2ccc(-c3ccccc3)nc2OCC)no1	.	.	13µM*	.	.
CCOc1ccc(-c2nc3c(c(SCC(=O)N4CCCCC4)n2)Cc2cccc(OC)c2O3)cc1	.	.	-1%	.	.
N#CC1=C(O)C(c2ccccc2)n2c1nc(=O)c1ccccc12 (stereo unspecified)	-1%	-29%	18µM*	-2%	-1%
NC(=O)c1ccc(NC(=O)COC(=O)/C=C/c2cn(-c3ccccc3)nc2-c2cccnc2)cc1	-13%	?	28µM*	.	?
CC1(C)CC2CC(C)(CN2C(=O)COC(=O)c2ccc(Cl)c(N)c2)C1 (stereo unspecified)	-6%	23%	?	3%	-2%
